Drawing on PubChem BioAssay (EPA / NIEHS), this text covers outcome and AC50 for 22 molecules.

Molecules are shown by their SMILES. Calls of active or inactive are those of the source. The calls were made as follows: active = hit-call score of the fitted dose curve at least 0.9, where 1 is the maximum; inactive = score below 0.9.

One may read the AC50 as the concentration at which the activity in the assay is half-maximal.

The target of the experiment is Hepatocyte nuclear factor 3-beta (Homo sapiens) (UniProt Q9Y261). Put plainly: ATG_FoxA2_CIS: Attagene CIS-FACTORIAL HepG2 Assay for human Forkhead box A2 (FOXA2) (AID 2282942). The conditions noted are these: HepG2 cis-reporter transcription factor activity, 24 h; actives raise or lower the signal. A digest of the protocol: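 In transiently transfected human HepG2 cells, promoter-driven reporter mRNA levels after 24 h chemical exposure are determined via RT-PCR with capillary electrophoresis. DMSO serves as baseline for bidirectional fitting.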
Hepatocyte nuclear factor 3-beta (Homo sapiens), sequence (Q9Y261 whole entry, looked up): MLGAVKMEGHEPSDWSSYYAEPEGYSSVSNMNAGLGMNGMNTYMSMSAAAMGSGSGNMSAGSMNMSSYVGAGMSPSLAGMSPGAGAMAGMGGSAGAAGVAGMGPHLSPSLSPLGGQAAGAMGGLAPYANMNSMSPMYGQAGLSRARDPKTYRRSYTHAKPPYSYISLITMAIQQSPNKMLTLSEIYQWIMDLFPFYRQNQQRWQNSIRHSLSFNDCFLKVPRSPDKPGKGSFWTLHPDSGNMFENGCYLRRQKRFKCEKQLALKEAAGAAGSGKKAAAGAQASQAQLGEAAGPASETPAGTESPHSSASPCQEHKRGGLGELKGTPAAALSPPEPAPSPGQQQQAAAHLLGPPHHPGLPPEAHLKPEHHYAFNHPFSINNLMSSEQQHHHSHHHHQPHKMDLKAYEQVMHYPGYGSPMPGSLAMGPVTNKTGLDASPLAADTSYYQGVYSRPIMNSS
On to `CCCCCCCCCCBr`, for which the call was inactive.

Take `N#CCCC(Br)(C#N)CBr` (configuration not stated): the molecule was classed as inactive.

With `O=C(NC(=O)c1c(F)cccc1F)Nc1cc(Cl)c(Oc2ncc(C(F)(F)F)cc2Cl)c(Cl)c1`, the outcome was inactive.

Turning to `C=C(C)[C@@H]1CC=C(C=O)CC1`, the result was inactive.

As for `Cc1cc(SCc2sc(-c3ccc(C(F)(F)F)c(F)c3)nc2C)ccc1OCC(=O)O`, the call was inactive.

In the case of `ClCc1ccccc1CCl`, the concentration at half-maximal activity (AC50) was 33.4 µM (active).

Regarding `N#Cc1ccc(Cl)cc1`, the outcome was inactive.

Take `C[N+](C)(C)Cc1ccccc1`: the molecule was called inactive.

Consider `O=C1C=CC(=O)c2ccccc21`, for which the outcome was inactive.

`CC(O)(CS(=O)(=O)c1ccc(F)cc1)C(=O)Nc1ccc(C#N)c(C(F)(F)F)c1` (configuration not stated): the result was inactive.

Take `CCOC(=O)CC(=O)CCl`: the AC50 is 133 µM (active).

Consider `O=C(NC(=O)c1c(F)cccc1F)Nc1cc(Cl)c(OC(F)(F)C(F)C(F)(F)F)cc1Cl` (configuration not stated), for which the result was inactive.

As to `C=CC(=O)NC(C)(C)CC(C)=O`, the call was inactive.

For `CC(C)CP(=S)(S)CC(C)C`, the molecule was classed as inactive.

Take `Cc1cc(C(F)(C(F)(F)F)C(F)(F)F)ccc1NC(=O)c1cccc(I)c1C(=O)NC(C)(C)CS(C)(=O)=O`: the call was inactive.

As to `O=S1OC[C@@H]2[C@H](CO1)[C@]1(Cl)C(Cl)=C(Cl)[C@@]2(Cl)C1(Cl)Cl` (some centres not stated), the call was inactive.

In the case of `CC1(C)[C@H](/C=C2\CCSC2=O)[C@@H]1C(=O)OCc1coc(Cc2ccccc2)c1`, the call was inactive.

As for `CNC(=O)CSP(=O)(OC)OC`, the call was inactive.

For `c1csc(-c2ccc(-c3cccs3)s2)c1`, the AC50 was 4.46 µM (active).

As for `C1CCC(C2CCCCC2)CC1`, the outcome was inactive.

Consider `NC(=O)c1ccc(N)nc1`, for which the molecule was classed as inactive.

Take `CC(F)(F)CC(F)(F)F`: the outcome was inactive.
